Among all 5,500 compounds or so, about 2,000 (36%) were called active. About 18% were inconclusive and are not listed. Cut-off read from the data, not from the text of the source: active = normalized growth mostly below about 0.91 (no sharp cut-off); inconclusive = no clear call, values can overlap the other calls; inactive = mostly above about 0.92. The list shows a part of the results.
Experiment: chemical genetic growth profiling, strain panel (AID 1159580);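 note: tested at 20 µM; growth read once vehicle control cultures reached saturation at 30 °C; 1 = growth at the plate median or of vehicle wells; lower values mean less growth of the strain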
Conditions: growth OD
[1] = S. cerevisiae deletion strains, locus YAL013W, strain DEP1, active compounds read low
[2] = S. cerevisiae deletion strains, locus YBR229C, strain ROT2, active compounds read low
[3] = S. cerevisiae deletion strains, locus YCL061C, strain MRC1, active compounds read low
[4] = S. cerevisiae deletion strains, locus YDL101C, strain DUN1, active compounds read low
[5] = S. cerevisiae deletion strains, locus YDR150W, strain NUM1, active compounds read low
[6] = S. cerevisiae deletion strains, locus YEL061C, strain CIN8, active compounds read low
[7] = S. cerevisiae deletion strains, locus YGR078C, strain PAC10, active compounds read low
[8] = S. cerevisiae deletion strains, locus YHR030C, strain SLT2, active compounds read low
[9] = S. cerevisiae deletion strains, locus YHR087W, strain rtc3, active compounds read low
[10] = S. cerevisiae deletion strains, locus YJL187C, strain SWE1, active compounds read low
[11] = S. cerevisiae deletion strains, locus YJR043C, strain POL32, active compounds read low
[12] = S. cerevisiae deletion strains, locus YJR075W, strain HOC1, active compounds read low
[13] = S. cerevisiae deletion strains, locus YLR039C, strain RIC1, active compounds read low
[14] = S. cerevisiae deletion strains, locus YLR058C, strain SHM2 (second series), active compounds read low
[15] = S. cerevisiae deletion strains, locus YLR085C, strain ARP6, active compounds read low
[16] = S. cerevisiae deletion strains, locus YLR262C, strain YPT6, active compounds read low
[17] = S. cerevisiae deletion strains, locus YML094W, strain GIM5, active compounds read low
[18] = S. cerevisiae deletion strains, locus YMR219W, strain ESC1, active compounds read low
[19] = S. cerevisiae deletion strains, locus YMR263W, strain SAP30, active compounds read low
[20] = S. cerevisiae deletion strains, locus YMR307W, strain GAS1, active compounds read low
[21] = S. cerevisiae deletion strains, locus YNL153C, strain GIM3, active compounds read low
[22] = S. cerevisiae deletion strains, locus YNL298W, strain CLA4 (second series), active compounds read low
[23] = S. cerevisiae deletion strains, locus YNL322C, strain KRE1, active compounds read low
[24] = S. cerevisiae deletion strains, locus YNR030W, strain Alg12, active compounds read low
[25] = S. cerevisiae deletion strains, locus YPL055C, strain LGE1, active compounds read low
[26] = S. cerevisiae deletion strains, locus YPL241C, strain CIN2, active compounds read low
[27] = S. cerevisiae deletion strains, locus YPR135W, strain CTF4, active compounds read low
[28] = S. cerevisiae strains, strain wild type, active compounds read low

Measured: normalized growth

Cc1onc(-c2ccccc2Cl)c1C(=O)N1CCCN2C(=O)c3ccccc3C21 (stereo not drawn)
inactive: [1] 1 | [2] 0.989 | [3] 0.985 | [4] 0.963 | [5] 0.971 | [6] 1.01 | [7] 0.994 | [8] 0.942 | [9] 0.987 | [10] 1.01 | [11] 0.968 | [12] 1.03 | S. cerevisiae deletion strains, locus YKL190W, strain CNB1, active compounds read low 1 | [13] 0.995 | [14] 0.985 | [15] 1.01 | [16] 0.995 | [17] 1 | [18] 1.01 | [19] 0.999 | [20] 0.992 | S. cerevisiae deletion strains, locus YNL128W, strain TEP1, active compounds read low 0.991 | [21] 0.972 | [22] 0.998 | [23] 1 | [24] 0.993 | [25] 1.01 | [26] 0.987 | [27] 0.931

CCCCC(=O)O[C@]1(C(=O)CO)CCC2C3CCC4=CC(=O)CC[C@]4(C)C3[C@@H](O)C[C@@]21C (stereo partly drawn)
inactive: S. cerevisiae deletion strains, locus YAL021C, strain ccr4, active compounds read low 0.974 | S. cerevisiae deletion strains, locus YAL026C, strain drs2, active compounds read low 0.982 | S. cerevisiae deletion strains, locus YAL030W, strain snc1, active compounds read low 0.976 | S. cerevisiae deletion strains, locus YBL061C, strain skt5, active compounds read low 0.988 | S. cerevisiae deletion strains, locus YBR009C, strain hhf1, active compounds read low 0.985 | S. cerevisiae deletion strains, locus YBR023C, strain chs3, active compounds read low 0.987 | S. cerevisiae deletion strains, locus YBR171W, strain sec66, active compounds read low 0.976 | S. cerevisiae deletion strains, locus YBR231C, strain swc5, active compounds read low 0.979 | S. cerevisiae deletion strains, locus YBR279W, strain paf1, active compounds read low 0.989 | S. cerevisiae deletion strains, locus YCL011C, strain gbp2, active compounds read low 0.963 | S. cerevisiae deletion strains, locus YCL016C, strain dcc1, active compounds read low 0.981 | [3] 0.983 | S. cerevisiae deletion strains, locus YCL069W, strain vba3, active compounds read low 0.985 | S. cerevisiae deletion strains, locus YCR088W, strain abp1, active compounds read low 0.991 | S. cerevisiae deletion strains, locus YDL005C, strain med2, active compounds read low 0.979 | S. cerevisiae deletion strains, locus YDL040C, strain nat1, active compounds read low 0.981 | S. cerevisiae deletion strains, locus YDR001C, strain nth1, active compounds read low 0.987 | S. cerevisiae deletion strains, locus YDR069C, strain doa4, active compounds read low 0.973 | S. cerevisiae deletion strains, locus YDR137W, strain rgp1, active compounds read low 0.939 | S. cerevisiae deletion strains, locus YDR159W, strain sac3, active compounds read low 0.97 | S. cerevisiae deletion strains, locus YDR195W, strain ref2 0.933 | S. cerevisiae deletion strains, locus YDR297W, strain sur2, active compounds read low 0.981 | S. cerevisiae deletion strains, locus YDR334W, strain swr1, active compounds read low 0.947 | S. cerevisiae deletion strains, locus YDR335W, strain msn5, active compounds read low 0.975 | S. cerevisiae deletion strains, locus YDR392W, strain spt3, active compounds read low 0.968 | S. cerevisiae deletion strains, locus YEL003W, strain gim4, active compounds read low 0.997 | S. cerevisiae deletion strains, locus YEL037C, strain rad23, active compounds read low 0.97 | S. cerevisiae deletion strains, locus YEL061C, strain CIN8 (second series), active compounds read low 0.98 | S. cerevisiae deletion strains, locus YER015W, strain faa2, active compounds read low 0.972 | S. cerevisiae deletion strains, locus YER016W, strain bim1, active compounds read low 0.974 | S. cerevisiae deletion strains, locus YER111C, strain swi4, active compounds read low 0.981 | S. cerevisiae deletion strains, locus YER155C, strain BEM2 (second series), active compounds read low 0.981 | S. cerevisiae deletion strains, locus YFR010W, strain ubp6, active compounds read low 0.957 | S. cerevisiae deletion strains, locus YGL167C, strain pmr1, active compounds read low 0.976 | S. cerevisiae deletion strains, locus YGL173C, strain kem1, active compounds read low 0.964 | S. cerevisiae deletion strains, locus YGL227W, strain vid30, active compounds read low 0.984 | S. cerevisiae deletion strains, locus YGL240W, strain doc1, active compounds read low 0.973 | S. cerevisiae deletion strains, locus YGL253W, strain hxk2, active compounds read low 0.976 | S. cerevisiae deletion strains, locus YHR013C, strain ard1, active compounds read low 0.972 | S. cerevisiae deletion strains, locus YHR027C, strain rpn1, active compounds read low 0.974 | [8] 0.987 | S. cerevisiae deletion strains, locus YHR079C, strain IRE1, active compounds read low 0.994 | S. cerevisiae deletion strains, locus YHR142W, strain chs7, active compounds read low 0.941 | S. cerevisiae deletion strains, locus YJL092W, strain hpr5, active compounds read low 0.984 | S. cerevisiae deletion strains, locus YJL095W, strain BCK1 (second series), active compounds read low 0.976 | S. cerevisiae deletion strains, locus YJL095W, strain BCK1, active compounds read low 0.998 | S. cerevisiae deletion strains, locus YJL115W, strain asf1, active compounds read low 0.952 | S. cerevisiae deletion strains, locus YJL129C, strain trk1, active compounds read low 0.954 | S. cerevisiae deletion strains, locus YJL154C, strain vps35, active compounds read low 0.982 | S. cerevisiae deletion strains, locus YJL164C, strain tpk1, active compounds read low 0.984 | S. cerevisiae deletion strains, locus YJL166W, strain qcr8, active compounds read low 0.985 | [10] 0.992 | S. cerevisiae deletion strains, locus YJR066W, strain TOR1, active compounds read low 0.943 | S. cerevisiae deletion strains, locus YKL160W, strain elf1, active compounds read low 0.983 | S. cerevisiae deletion strains, locus YKR026C, strain gcn3, active compounds read low 0.969 | S. cerevisiae deletion strains, locus YKR091W, strain srl3, active compounds read low 0.98 | S. cerevisiae deletion strains, locus YLL001W, strain dnm1, active compounds read low 0.96 | S. cerevisiae deletion strains, locus YLL026W, active compounds read low 0.975 | S. cerevisiae deletion strains, locus YLL041C, strain sdh2, active compounds read low 0.979 | S. cerevisiae deletion strains, locus YLR027C, strain aat2, active compounds read low 0.978 | S. cerevisiae deletion strains, locus YLR113W, strain HOG1, active compounds read low 0.986 | S. cerevisiae deletion strains, locus YLR221C, strain rsa3, active compounds read low 0.988 | S. cerevisiae deletion strains, locus YLR258W, strain gsy2, active compounds read low 0.989 | S. cerevisiae deletion strains, locus YLR262C, strain YPT6 (second series), active compounds read low 0.966 | S. cerevisiae deletion strains, locus YLR320W, strain mms22, active compounds read low 0.977 | S. cerevisiae deletion strains, locus YLR342W, strain FKS1, active compounds read low 0.981 | S. cerevisiae deletion strains, locus YLR357W, strain rsc2, active compounds read low 0.971 | S. cerevisiae deletion strains, locus YLR370C, strain arc18, active compounds read low 0.981 | S. cerevisiae deletion strains, locus YLR384C, strain iki3, active compounds read low 0.979 | S. cerevisiae deletion strains, locus YML120C, strain ndi1, active compounds read low 0.973 | S. cerevisiae deletion strains, locus YMR058W, strain fet3, active compounds read low 0.974 | S. cerevisiae deletion strains, locus YMR125W, strain sto1, active compounds read low 0.961 | S. cerevisiae deletion strains, locus YMR129W, active compounds read low 0.979 | S. cerevisiae deletion strains, locus YMR205C, strain PFK2, active compounds read low 0.997 | S. cerevisiae deletion strains, locus YMR231W, strain pep5, active compounds read low 0.98 | S. cerevisiae deletion strains, locus YNL071W, strain lat1, active compounds read low 0.979 | S. cerevisiae deletion strains, locus YNL183C, strain NPR1, active compounds read low 0.942 | S. cerevisiae deletion strains, locus YNL209W, strain ssb2, active compounds read low 0.98 | S. cerevisiae deletion strains, locus YNL248C, strain rpa49, active compounds read low 0.946 | S. cerevisiae deletion strains, locus YNL322C, strain KRE1 (second series), active compounds read low 0.959 | S. cerevisiae deletion strains, locus YNR049C, strain mso1, active compounds read low 0.98 | S. cerevisiae deletion strains, locus YOR001W, strain rrp6, active compounds read low 0.98 | S. cerevisiae deletion strains, locus YOR070C, strain gyp1, active compounds read low 0.994 | S. cerevisiae deletion strains, locus YOR080W, strain dia2, active compounds read low 0.975 | S. cerevisiae deletion strains, locus YOR083W, strain WHI5, active compounds read low 0.98 | S. cerevisiae deletion strains, locus YOR106W, strain vam3, active compounds read low 0.977 | S. cerevisiae deletion strains, locus YOR231W, strain MKK1, active compounds read low 0.976 | S. cerevisiae deletion strains, locus YOR265W, strain rbl2, active compounds read low 0.977 | S. cerevisiae deletion strains, locus YOR270C, strain vph1, active compounds read low 0.869 | S. cerevisiae deletion strains, locus YOR290C, strain snf2, active compounds read low 0.991 | S. cerevisiae deletion strains, locus YPL051W, strain arl3, active compounds read low 1 | S. cerevisiae deletion strains, locus YPL078C, strain atp4, active compounds read low 0.971 | S. cerevisiae deletion strains, locus YPL106C, strain sse1, active compounds read low 0.957 | S. cerevisiae deletion strains, locus YPL240C, strain hsp82, active compounds read low 0.972 | S. cerevisiae deletion strains, locus YPL256C, strain CLN2, active compounds read low 0.972

COc1ccccc1N1CCN(CCCCNS(=O)(=O)c2cccc3c(N(C)C)cccc23)CC1
inactive: [1] 0.944 | S. cerevisiae deletion strains, locus YAL040C, strain CLN3, active compounds read low 0.979 | S. cerevisiae deletion strains, locus YCL061C, strain MRC1 (second series), active compounds read low 0.976 | S. cerevisiae deletion strains, locus YDR363W, strain ESC2, active compounds read low 0.939 | S. cerevisiae deletion strains, locus YER002W, strain NOP16, active compounds read low 0.999 | [7] 0.997 | [12] 0.955 | [19] 0.979 | [20] 0.994 | [21] 0.989 | S. cerevisiae deletion strains, locus YNL175C, strain NOP13, active compounds read low 1.02 | S. cerevisiae deletion strains, locus YNL197C, strain WHI3, active compounds read low 0.99 | S. cerevisiae deletion strains, locus YNL224C, strain SQS1, active compounds read low 1.04 | [23] 0.951 | S. cerevisiae deletion strains, locus YOR083W, strain WHI5 (second series), active compounds read low 1.02

CCOC(=O)c1cnn(-c2ccc(F)cc2)c1N
inactive: [1] 0.99 | [2] 0.992 | [4] 0.984 | S. cerevisiae deletion strains, locus YDL134C, strain PPH21, active compounds read low 1 | [5] 0.866 | [6] 0.984 | [7] 0.998 | S. cerevisiae deletion strains, locus YGR229C, strain SMI1, active compounds read low 0.987 | [8] 1.07 | [9] 0.967 | [10] 0.989 | [11] 0.994 | [12] 0.9 | [13] 1.04 | [14] 0.995 | [15] 0.919 | [16] 1.04 | [17] 0.938 | [18] 0.995 | [19] 0.991 | [21] 0.974 | [22] 0.966 | [23] 0.987 | [24] 0.973 | [25] 0.869 | [26] 1.06 | [27] 0.844 | [28] 0.993

CCOC(=O)c1cnn(-c2ccc(N)cc2)c1C(F)(F)F
inactive: [1] 0.979 | [2] 0.992 | [3] 0.979 | [4] 0.992 | [5] 1.02 | [6] 0.918 | [7] 1.01 | [9] 1.02 | [11] 0.983 | [12] 1.04 | [14] 0.996 | [18] 0.99 | [19] 0.994 | [21] 0.984 | [22] 0.861 | [23] 1.01 | [24] 0.936 | [25] 0.91 | [26] 0.871 | [27] 0.797 | [28] 0.977
active: [8] 0.378 | [13] 0.429 | [15] 0.695 | [16] 0.472 | [17] 0.848
